Data as given in PubChem BioAssay (NCI).
Compounds without any hit were thinned out: in the full panel of roughly 83,000, 20% have a hit.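 Percent growth is the endpoint: 0 to 100 indicates growth inhibition (40 means 60% inhibition), 0 means no net growth, and negative values indicate cell death.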 Calls of active or inactive are those of the source. Rule for the calls: active = growth percent below 10; inactive = the rest.

How the values were obtained:
Assay in all cases: NCI-60 one-dose screen, 48 h (100 = growth as untreated, 0 = no growth, -100 = all killed)
NCI-H23 lung = test system: NCI-H23 lung
NCI-H226 lung = test system: NCI-H226 lung
NCI-H322M lung = test system: NCI-H322M lung
HOP-62 NSCLC = test system: HOP-62 NSCLC
NCI-H460 lung = test system: NCI-H460 lung
HOP-92 NSCLC = test system: HOP-92 NSCLC
NCI-H522 lung = test system: NCI-H522 lung
786-0 renal = test system: 786-0 renal
COLO 205 colon = test system: COLO 205 colon
DU-145 prostate = test system: DU-145 prostate
MALME-3M melanoma = test system: MALME-3M melanoma
MDA-MB-231 breast = test system: MDA-MB-231 breast
RXF 393 renal = test system: RXF 393 renal
SF-268 CNS = test system: SF-268 CNS
SF-295 CNS = test system: SF-295 CNS
SF-539 CNS = test system: SF-539 CNS
UACC-257 melanoma = test system: UACC-257 melanoma
M14 melanoma = test system: M14 melanoma
A549/ATCC NSCLC = details: 10 µM unless noted
K-562 leukemia = details: 10 µM unless noted

Measured: growth

CC/C(=C(/c1ccc(O)cc1)c1ccc(OCCN(C)C(=O)COCCOCCNC(=O)Cc2ccc3c(c2)CN([C@@H]2CCC(=O)NC2=O)C3=O)cc1)c1ccccc1
active: MALME-3M melanoma; 10 µM 1.5% | MDA-MB-231 breast; 1 µM 9.31% | MDA-MB-231 breast; 10 µM -22.2%
inactive: NCI-H23 lung; 1 µM 101% | NCI-H23 lung; 10 µM 97.4% | NCI-H226 lung; 1 µM 93.8% | NCI-H226 lung; 10 µM 39.9% | NCI-H322M lung; 1 µM 93.9% | NCI-H322M lung; 10 µM 64.1% | HOP-62 NSCLC; 1 µM 91.6% | HOP-62 NSCLC; 10 µM 38.8% | NCI-H460 lung; 1 µM 125% | NCI-H460 lung; 10 µM 110% | HOP-92 NSCLC; 1 µM 15.5% | HOP-92 NSCLC; 10 µM 12.7% | NCI-H522 lung; 1 µM 93.6% | NCI-H522 lung; 10 µM 88.1% | 786-0 renal; 1 µM 96% | 786-0 renal; 10 µM 80.7% | COLO 205 colon; 1 µM 96.4% | COLO 205 colon; 10 µM 31.2% | DU-145 prostate; 1 µM 104% | DU-145 prostate; 10 µM 105% | MALME-3M melanoma; 1 µM 51.4% | RXF 393 renal; 1 µM 97.4% | RXF 393 renal; 10 µM 99.2% | SF-268 CNS; 1 µM 96.2% | SF-268 CNS; 10 µM 61.3% | SF-295 CNS; 1 µM 101% | SF-295 CNS; 10 µM 94.7% | SF-539 CNS; 1 µM 80.7% | SF-539 CNS; 10 µM 65.3% | UACC-257 melanoma; 1 µM 101% | UACC-257 melanoma; 10 µM 99.8% | M14 melanoma; 1 µM 92.8% | M14 melanoma; 10 µM 65.4%

CN1CCc2c(sc3ncnc(N/N=C/c4cccc(Cl)c4Cl)c23)C1
active: NCI-H23 lung; 10 µM unless noted -6.68% | HOP-62 NSCLC; 10 µM unless noted -38.2% | NCI-H460 lung; 10 µM unless noted -71.1% | A549/ATCC NSCLC -70.1% | 786-0 renal; 10 µM unless noted -16.1% | COLO 205 colon; 10 µM unless noted -80.3% | DU-145 prostate; 10 µM unless noted -5.42% | K-562 leukemia -7.35% | MDA-MB-231 breast; 10 µM unless noted -43.4% | SF-295 CNS; 10 µM unless noted -72.5% | SF-539 CNS; 10 µM unless noted -91.8%
inactive: NCI-H226 lung; 10 µM unless noted 134% | NCI-H322M lung; 10 µM unless noted 77.3% | HOP-92 NSCLC; 10 µM unless noted 58.4% | NCI-H522 lung; 10 µM unless noted 68.8% | MALME-3M melanoma; 10 µM unless noted 87.5% | RXF 393 renal; 10 µM unless noted 27.3% | SF-268 CNS; 10 µM unless noted 43.1% | UACC-257 melanoma; 10 µM unless noted 76.5% | M14 melanoma; 10 µM unless noted 64.5%

N#CC1=C(c2cccs2)Nc2c(c(-c3ccccc3)nn2-c2ccccc2)C12C(=O)Nc1ccccc12 (stereo not drawn)
inactive: NCI-H23 lung; 10 µM unless noted 13.6% | NCI-H226 lung; 10 µM unless noted 12.8% | NCI-H322M lung; 10 µM unless noted 80.1% | COLO 205 colon; 10 µM unless noted 55.9% | DU-145 prostate; 10 µM unless noted 33.5% | MALME-3M melanoma; 10 µM unless noted 26.9% | MDA-MB-231 breast; 10 µM unless noted 34.2% | SF-268 CNS; 10 µM unless noted 54.3% | SF-295 CNS; 10 µM unless noted 40.3% | UACC-257 melanoma; 10 µM unless noted 88%
active: HOP-62 NSCLC; 10 µM unless noted -20% | NCI-H460 lung; 10 µM unless noted 5.58% | HOP-92 NSCLC; 10 µM unless noted -13.1% | NCI-H522 lung; 10 µM unless noted 5.69% | A549/ATCC NSCLC 5.42% | 786-0 renal; 10 µM unless noted 1.25% | K-562 leukemia 9.66% | RXF 393 renal; 10 µM unless noted -13.4% | SF-539 CNS; 10 µM unless noted -45.2%

N#C/C(=C/c1ccc([N+](=O)[O-])cc1)c1nnc(NC(=O)c2ccc(-n3c(=O)[nH]c4ccccc4c3=O)cc2)s1
inactive: NCI-H23 lung; 10 µM unless noted 91.9% | NCI-H226 lung; 10 µM unless noted 87.8% | NCI-H322M lung; 10 µM unless noted 97.5% | HOP-62 NSCLC; 10 µM unless noted 85.6% | NCI-H460 lung; 10 µM unless noted 79.2% | HOP-92 NSCLC; 10 µM unless noted 101% | NCI-H522 lung; 10 µM unless noted 108% | A549/ATCC NSCLC 102% | 786-0 renal; 10 µM unless noted 104% | COLO 205 colon; 10 µM unless noted 122% | DU-145 prostate; 10 µM unless noted 83.1% | K-562 leukemia 103% | MALME-3M melanoma; 10 µM unless noted 91.6% | MDA-MB-231 breast; 10 µM unless noted 89.5% | RXF 393 renal; 10 µM unless noted 87.9% | SF-268 CNS; 10 µM unless noted 110% | SF-295 CNS; 10 µM unless noted 100% | SF-539 CNS; 10 µM unless noted 93.6% | UACC-257 melanoma; 10 µM unless noted 105%

O=C(Cc1c(-c2cccc([N+](=O)[O-])c2)n(-c2ncnc3c2c(-c2ccccc2)c(-c2ccccc2)n3Cc2ccccc2)[nH]c1=O)c1ccc(Cl)c(Cl)c1
inactive: NCI-H23 lung; 10 µM unless noted 16.1% | NCI-H226 lung; 10 µM unless noted 39% | NCI-H322M lung; 10 µM unless noted 79.1% | HOP-62 NSCLC; 10 µM unless noted 44.9% | NCI-H460 lung; 10 µM unless noted 33.9% | A549/ATCC NSCLC 45% | 786-0 renal; 10 µM unless noted 63.4% | COLO 205 colon; 10 µM unless noted 60.2% | DU-145 prostate; 10 µM unless noted 51% | K-562 leukemia 17.6% | MDA-MB-231 breast; 10 µM unless noted 37.4% | RXF 393 renal; 10 µM unless noted 44.9% | SF-268 CNS; 10 µM unless noted 62.3% | SF-295 CNS; 10 µM unless noted 12.2% | SF-539 CNS; 10 µM unless noted 60.7% | UACC-257 melanoma; 10 µM unless noted 30.9%
active: HOP-92 NSCLC; 10 µM unless noted -2.08% | NCI-H522 lung; 10 µM unless noted 7.22% | MALME-3M melanoma; 10 µM unless noted -3.97%

Cc1[nH]nc2ccc3nc(-c4cnn(CCO)c4)c4c(c3c12)CCCC4
active: RXF 393 renal; 10 µM unless noted -6.62%
inactive: NCI-H23 lung; 10 µM unless noted 52.7% | NCI-H226 lung; 10 µM unless noted 28.6% | NCI-H322M lung; 10 µM unless noted 53.8% | HOP-62 NSCLC; 10 µM unless noted 65.6% | NCI-H460 lung; 10 µM unless noted 26.6% | HOP-92 NSCLC; 10 µM unless noted 35.9% | NCI-H522 lung; 10 µM unless noted 18.9% | A549/ATCC NSCLC 49.3% | 786-0 renal; 10 µM unless noted 38.7% | COLO 205 colon; 10 µM unless noted 47.5% | DU-145 prostate; 10 µM unless noted 37.9% | K-562 leukemia 38.5% | MALME-3M melanoma; 10 µM unless noted 41% | MDA-MB-231 breast; 10 µM unless noted 40% | SF-268 CNS; 10 µM unless noted 58.1% | SF-295 CNS; 10 µM unless noted 43.4% | SF-539 CNS; 10 µM unless noted 33.7% | UACC-257 melanoma; 10 µM unless noted 83.1% | M14 melanoma; 10 µM unless noted 27.4%
